Some of the results follow. Records with an inconclusive call do not appear. Activity calls are given as the source filed them. Calls follow the shape of the dose curve; as a rule, active = well fitted inhibition curve with a large enough effect; inconclusive = small, poorly fitted or top-dose-only effect; inactive = no such curve, though single readings can be large or run the other way.
Target: Histone-lysine N-methyltransferase 2A (Homo sapiens) (UniProt Q03164)
Assay: qHTS Fluorescence Polarization (FP) Assay for Inhibitors of MLL CXXC domain - DNA interaction: Texas Red FP; also: nearly all actives have a fitted effect of over 75% in size
Details: MLL CXXC-DNA binding; series mostly up to 345 µM
From the text: The MLL (Mixed Lineage Luekemia) gene is involved in chromosomal translocation that results in either acute lymphoid leukemia (ALL) or acute myeloid leukemia (AML). Chromasomal translocation of MLL gene is responsible for the fusion of N-terminal MLL to more than 60 different partner genes in frame. Many of the MLL partner genes contain transcription activation domains or function as transcriptional activators. Despite the heterogeneity of fusion partners, the N-terminus of MLL fusion proteins always consists of the N-terminal menin binding motif and the CXXC domain. The MLL-CXXC domain specifically recognizes unmethylated CpG sequences of the HOX-A gene. Disruption of the MLL-CXXC and HOX-A gene interaction leads to down regulation of HOX-A gene expression and may potentially reverse leukemogenesis. We have miniaturized and optimized an in-vitro assay to screen for inhibitors of the MLL-CXXC domain and HOX-A DNA interaction, which could have utility in MLL fusion leukemias.
This is a hit validation assay that tests this hits identified in the primary screen in this secondary screen, using a Texas Red FP as a read-out.
NIH Molecular Libraries Probe Production Network [MLPCN]
NIH Chemical Genomics Center [NCGC]
PI Name: John Bushweller, University of Virgina
The affinity purified MLL-CXXC domain, unlabeled HOX-A9 DNA strand, Texas Red (FLSN) labeled HOX-A9 DNA strand were kindly supplied by the laboratory of Dr. John Bushweller, University of Virginia. All reagents were stored in single use aliquots at -80C.
Assay buffer: 50 mM TRIS-HCl pH 7.5, 50 mM NaCl, 1 mM DTT. Add 0.05% BSA prior to reaction setup.
1.Dispense 1 ul of a 7 uM MLL-CXXC solution prepared in assay buffer into column 1-48.
2.Transfer 23 nl of compounds and unlabeled HOX-A9 per well.
3.Incubate for 5 minutes at ambient.
4.Dispense 1ul of a 50 nM TR-HOX-A9 solution prepared in assay buffer into columns 1-48
5.Centrifuge for 30 seconds at 1000 RPM.
6.Incubate for 30 minutes at ambient.
7.Read using the Envision reader fluorescent polarization protocol.
Potency is read from the fitted curve at half-maximal effect.

Sequence of Histone-lysine N-methyltransferase 2A (Homo sapiens) (Q03164 whole entry, looked up, the tested form may be a part): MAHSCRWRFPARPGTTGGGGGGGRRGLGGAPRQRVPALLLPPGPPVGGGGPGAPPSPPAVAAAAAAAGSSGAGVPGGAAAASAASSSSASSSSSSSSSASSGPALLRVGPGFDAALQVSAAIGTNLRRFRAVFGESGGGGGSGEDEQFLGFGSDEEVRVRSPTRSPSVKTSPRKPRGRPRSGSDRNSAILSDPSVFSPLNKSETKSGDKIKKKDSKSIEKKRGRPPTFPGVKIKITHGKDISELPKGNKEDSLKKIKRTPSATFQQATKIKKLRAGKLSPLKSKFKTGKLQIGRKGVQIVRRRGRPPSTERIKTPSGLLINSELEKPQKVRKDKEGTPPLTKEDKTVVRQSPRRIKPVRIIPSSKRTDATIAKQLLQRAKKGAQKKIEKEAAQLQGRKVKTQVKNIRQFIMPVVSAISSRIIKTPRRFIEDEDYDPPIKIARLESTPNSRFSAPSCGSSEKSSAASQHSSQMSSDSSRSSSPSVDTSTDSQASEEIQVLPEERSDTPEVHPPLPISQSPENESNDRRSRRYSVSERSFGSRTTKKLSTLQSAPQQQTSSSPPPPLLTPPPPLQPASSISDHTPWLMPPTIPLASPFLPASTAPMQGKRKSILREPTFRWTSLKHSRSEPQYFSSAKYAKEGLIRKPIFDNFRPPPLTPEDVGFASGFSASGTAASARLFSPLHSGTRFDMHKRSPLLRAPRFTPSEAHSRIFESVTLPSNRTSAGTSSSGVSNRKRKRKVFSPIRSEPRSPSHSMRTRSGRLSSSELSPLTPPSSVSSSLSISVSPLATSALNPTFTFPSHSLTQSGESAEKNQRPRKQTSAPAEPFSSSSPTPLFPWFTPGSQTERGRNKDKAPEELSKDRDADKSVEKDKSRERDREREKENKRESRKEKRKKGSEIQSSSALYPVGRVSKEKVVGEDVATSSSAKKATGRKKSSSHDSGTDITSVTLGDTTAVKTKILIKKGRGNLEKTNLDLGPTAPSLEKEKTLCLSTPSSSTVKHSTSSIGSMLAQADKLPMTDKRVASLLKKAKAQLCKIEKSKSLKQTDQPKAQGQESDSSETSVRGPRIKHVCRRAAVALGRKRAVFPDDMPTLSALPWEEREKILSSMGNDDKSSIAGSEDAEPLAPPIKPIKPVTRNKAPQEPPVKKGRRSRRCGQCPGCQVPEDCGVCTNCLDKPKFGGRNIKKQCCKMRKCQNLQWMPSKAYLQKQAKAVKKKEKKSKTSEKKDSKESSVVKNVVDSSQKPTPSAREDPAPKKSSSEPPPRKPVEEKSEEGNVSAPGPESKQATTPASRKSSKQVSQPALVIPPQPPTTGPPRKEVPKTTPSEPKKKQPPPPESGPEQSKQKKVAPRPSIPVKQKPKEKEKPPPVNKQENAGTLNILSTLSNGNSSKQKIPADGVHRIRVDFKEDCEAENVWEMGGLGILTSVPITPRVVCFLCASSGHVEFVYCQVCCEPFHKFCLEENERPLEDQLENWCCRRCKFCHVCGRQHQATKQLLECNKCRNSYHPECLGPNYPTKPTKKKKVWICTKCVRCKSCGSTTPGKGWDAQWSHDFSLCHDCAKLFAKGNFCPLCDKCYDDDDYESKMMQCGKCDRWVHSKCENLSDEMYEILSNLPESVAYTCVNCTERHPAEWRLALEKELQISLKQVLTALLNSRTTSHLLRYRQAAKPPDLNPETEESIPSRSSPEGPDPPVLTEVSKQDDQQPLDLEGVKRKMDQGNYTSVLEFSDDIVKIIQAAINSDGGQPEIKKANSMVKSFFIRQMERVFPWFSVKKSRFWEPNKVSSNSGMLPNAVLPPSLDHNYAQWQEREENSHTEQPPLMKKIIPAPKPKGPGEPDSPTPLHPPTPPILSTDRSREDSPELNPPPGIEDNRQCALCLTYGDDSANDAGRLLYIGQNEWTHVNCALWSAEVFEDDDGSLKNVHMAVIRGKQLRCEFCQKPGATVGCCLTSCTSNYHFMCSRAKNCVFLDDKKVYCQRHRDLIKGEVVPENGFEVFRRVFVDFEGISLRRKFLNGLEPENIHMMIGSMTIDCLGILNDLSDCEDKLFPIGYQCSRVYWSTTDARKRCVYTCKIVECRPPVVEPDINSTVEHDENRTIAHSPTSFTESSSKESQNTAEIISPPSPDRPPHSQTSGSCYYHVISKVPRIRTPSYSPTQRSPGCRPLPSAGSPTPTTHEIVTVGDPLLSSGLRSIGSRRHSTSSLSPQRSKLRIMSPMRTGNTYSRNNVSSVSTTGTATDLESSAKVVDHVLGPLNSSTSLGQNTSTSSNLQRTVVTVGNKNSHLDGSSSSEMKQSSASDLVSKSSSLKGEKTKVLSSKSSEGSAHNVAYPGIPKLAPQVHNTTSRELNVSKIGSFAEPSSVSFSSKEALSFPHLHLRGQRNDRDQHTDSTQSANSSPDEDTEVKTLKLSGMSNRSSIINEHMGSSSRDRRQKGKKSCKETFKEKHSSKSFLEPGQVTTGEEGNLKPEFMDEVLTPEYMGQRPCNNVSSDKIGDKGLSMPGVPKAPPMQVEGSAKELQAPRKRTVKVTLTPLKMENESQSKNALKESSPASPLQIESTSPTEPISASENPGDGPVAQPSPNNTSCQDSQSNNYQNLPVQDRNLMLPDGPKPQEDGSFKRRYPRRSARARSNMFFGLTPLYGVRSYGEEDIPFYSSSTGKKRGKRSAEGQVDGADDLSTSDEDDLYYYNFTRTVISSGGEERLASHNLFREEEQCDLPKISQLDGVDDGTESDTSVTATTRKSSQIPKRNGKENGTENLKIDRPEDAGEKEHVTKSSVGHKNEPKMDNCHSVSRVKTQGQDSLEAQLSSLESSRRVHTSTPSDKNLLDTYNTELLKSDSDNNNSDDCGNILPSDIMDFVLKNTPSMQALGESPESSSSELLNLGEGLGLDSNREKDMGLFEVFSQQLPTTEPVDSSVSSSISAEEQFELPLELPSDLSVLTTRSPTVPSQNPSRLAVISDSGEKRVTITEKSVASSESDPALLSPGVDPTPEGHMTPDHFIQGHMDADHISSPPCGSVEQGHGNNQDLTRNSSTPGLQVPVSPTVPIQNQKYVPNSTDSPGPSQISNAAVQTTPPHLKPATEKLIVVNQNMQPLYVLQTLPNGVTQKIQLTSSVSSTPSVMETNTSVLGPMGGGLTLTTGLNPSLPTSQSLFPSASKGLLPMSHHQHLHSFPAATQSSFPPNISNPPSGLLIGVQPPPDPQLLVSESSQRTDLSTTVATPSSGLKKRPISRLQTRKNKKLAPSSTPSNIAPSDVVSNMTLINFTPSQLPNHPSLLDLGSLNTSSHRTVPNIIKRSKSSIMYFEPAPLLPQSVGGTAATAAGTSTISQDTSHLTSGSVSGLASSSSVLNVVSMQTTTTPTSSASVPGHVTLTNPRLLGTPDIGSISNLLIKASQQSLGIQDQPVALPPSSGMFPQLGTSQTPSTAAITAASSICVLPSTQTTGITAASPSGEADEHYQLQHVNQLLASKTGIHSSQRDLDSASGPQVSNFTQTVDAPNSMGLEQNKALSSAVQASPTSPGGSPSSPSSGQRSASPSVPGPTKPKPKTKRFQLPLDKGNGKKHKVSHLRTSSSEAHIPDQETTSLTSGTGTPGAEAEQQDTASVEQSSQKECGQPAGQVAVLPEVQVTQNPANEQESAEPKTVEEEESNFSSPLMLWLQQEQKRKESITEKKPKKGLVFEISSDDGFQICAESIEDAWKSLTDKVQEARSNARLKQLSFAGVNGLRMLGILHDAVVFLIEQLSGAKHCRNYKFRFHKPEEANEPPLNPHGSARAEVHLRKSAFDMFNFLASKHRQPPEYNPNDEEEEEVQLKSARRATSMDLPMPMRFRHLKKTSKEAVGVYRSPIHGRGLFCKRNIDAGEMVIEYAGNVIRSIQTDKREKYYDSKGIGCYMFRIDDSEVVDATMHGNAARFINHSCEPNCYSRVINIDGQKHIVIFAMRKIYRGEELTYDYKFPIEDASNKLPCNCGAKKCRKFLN

| SMILES | Potency |
| --- | --- |
| COc1ccc(S(=O)(=O)/N=C2\C=C(NS(=O)(=O)c3ccccc3)C(=O)c3ccccc32)cc1 | inactive |
| CCOC(=O)/C(N=Nc1cc(C(=O)O)cc(C(=O)O)c1)=C(\O)CCl | 142 µM (active) |
| COc1ccc(-c2onc3ccc(C(C)=O)cc23)cc1 | inactive |
| O=C1NN(c2ccccc2)C(=O)/C1=C/c1ccc(-c2cccc(C(=O)O)c2)o1 | 126 µM (active) |
| COc1cc(/C=C2/C(=O)NN(c3ccc(F)cc3)C2=O)cc([N+](=O)[O-])c1O | 126 µM (active) |

From PubChem BioAssay AID624161 (National Center for Advancing Translational Sciences (NCATS), 2012)
